From PubChem BioAssay (Tox21) come the findings set out here.

The structures appear in SMILES notation. Unmarked numbers belong to inactive results. Results filed as inconclusive are left out. Some structures have more than one record in an assay (separate samples or runs), and their calls can disagree. Active and inactive are the calls of the source. Unless noted, calls follow the shape of the dose curve; as a rule, active = well fitted curve in the direction sought with a large enough effect in the repeat runs; inconclusive = weak or mixed curves; inactive = no such curve, though single readings can be large; an effect the other way counts as inactive or inconclusive.

In assay [1] the target is Progesterone receptor (Homo sapiens) (UniProt P06401). As to the kind of experiment: qHTS assay to identify small molecule agonists of the progesterone receptor (PR) signaling pathway (AID 1346784; calls by dose curve; also: nearly all actives have a fitted effect of over 30% in size; also: potency is read from the fitted curve at half-maximal effect). In outline: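 PR-UAS-bla HEK 293T cells (beta-lactamase reporter under UAS) in 2% charcoal-stripped FBS, dosed with 23 nL compound after 6 hr, incubated 16hr at 37C. LiveBLAzer B/G FRET substrate added, fluorescence read after 2 hours.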
Chain of Progesterone receptor (Homo sapiens) (P06401 whole entry, looked up): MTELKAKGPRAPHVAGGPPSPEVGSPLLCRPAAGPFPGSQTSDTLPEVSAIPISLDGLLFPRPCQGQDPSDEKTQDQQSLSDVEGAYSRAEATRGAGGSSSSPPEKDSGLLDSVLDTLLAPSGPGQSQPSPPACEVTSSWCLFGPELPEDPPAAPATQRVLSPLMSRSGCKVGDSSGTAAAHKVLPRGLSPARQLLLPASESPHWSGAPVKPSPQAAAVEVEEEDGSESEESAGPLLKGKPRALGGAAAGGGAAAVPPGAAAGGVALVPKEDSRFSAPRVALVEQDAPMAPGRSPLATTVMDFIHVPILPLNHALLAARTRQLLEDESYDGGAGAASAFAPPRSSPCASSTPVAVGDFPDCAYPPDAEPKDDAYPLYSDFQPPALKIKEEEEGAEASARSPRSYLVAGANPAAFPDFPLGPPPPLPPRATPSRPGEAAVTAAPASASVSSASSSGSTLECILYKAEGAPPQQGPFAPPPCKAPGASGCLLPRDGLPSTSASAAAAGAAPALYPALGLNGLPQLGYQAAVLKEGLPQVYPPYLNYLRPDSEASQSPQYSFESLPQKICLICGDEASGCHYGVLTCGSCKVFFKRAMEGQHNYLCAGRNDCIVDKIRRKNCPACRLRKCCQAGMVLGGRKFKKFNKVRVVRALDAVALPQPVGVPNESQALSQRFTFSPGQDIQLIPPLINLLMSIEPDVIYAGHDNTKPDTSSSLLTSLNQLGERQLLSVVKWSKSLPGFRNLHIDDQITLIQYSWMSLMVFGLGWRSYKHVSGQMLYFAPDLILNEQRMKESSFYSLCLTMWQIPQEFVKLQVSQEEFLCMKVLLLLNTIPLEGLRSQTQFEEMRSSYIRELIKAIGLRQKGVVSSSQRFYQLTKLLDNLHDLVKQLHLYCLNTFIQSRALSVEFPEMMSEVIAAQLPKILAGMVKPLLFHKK
For orientation: In qHTS, concentration-response curves come from the screen itself.

The target is the same in assay [2]. Description: qHTS assay to identify small molecule antagonists of the progesterone receptor (PR) signaling pathway (AID 1346795; active = well fitted inhibition curve with a large enough effect in the signal ratio in the repeat runs, not every such curve was filed as active; the % refers to the signal ratio). The method, boiled down: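 PR-UAS-bla HEK293T cells with beta-lactamase reporter under UAS control, in 2% charcoal-stripped FBS, treated with compounds plus 1 nM promegestone (R5020, final) for 16 hr at 37C. Read-out: FRET beta-lactamase substrate fluorescence after 2 hr at room temperature.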

A short description of assay [3]: qHTS assay to identify small molecule antagonists of the progesterone receptor (PR) signaling pathway - cell viability counter screen (AID 1346798). Also: series mostly up to about 92 µM; nearly all actives have a fitted effect of over 50% in size. The method, boiled down: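 PR-UAS-bla HEK293T cells, 3,000/well in 2% charcoal-stripped FBS medium, dosed with compounds plus R5020 agonist and incubated 16 h at 37C. Viability then measured in the same wells by CellTiter-Glo luminescence after 30 min at RT.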

The nature of assay [4]: qHTS assay to identify small molecule agonists of the progesterone receptor (PR) signaling pathway - cell viability counter screen (AID 1346799; calls by dose curve; also: nearly all actives have a fitted effect of over 45% in size). The method, boiled down:
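Counter screen in the PR-UAS-bla HEK293T wells (2% charcoal-stripped FBS, 16 h compound exposure at 37 C) after the bla read. CellTiter-Glo added, 30 min at room temperature, luminescence read as cell viability.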

Assay [5] in a line: qHTS assay to identify small molecule antagonists of the TGF-beta/Smad signaling pathway - cell viability counter screen (AID 1346824). Also: nearly all actives have a fitted effect of over 50% in size. The method, boiled down:
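Cytotoxicity counter-screen run in the same wells as the beta-lactamase Smad reporter read: CellTiter-Glo luminescence after 30 min at room temperature. HEK 293T SBE-bla cells had 5 hr compound exposure at 37 C with TGF-beta1 (0.25 ng/mL stock).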

Assay [6] is described as follows: qHTS assay to identify small molecule agonists of the TGF-beta/Smad signaling pathway - cell viability counter screen (AID 1346829). Also: top concentration of the series differs between compounds; nearly all actives have a fitted effect of over 45% in size. The method, boiled down: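 Same-well cytotoxicity: CellTiter-Glo added after the 2 hr room-temperature beta-lactamase substrate step, luminescence measured 30 min later; cells had 5 hr of compound at 37 C.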
Assay [7] in a line: qHTS assay to identify small molecule agonists of the TGF-beta/Smad signaling pathway (AID 1346859; active = well fitted activation curve with a large enough effect in the signal ratio in the repeat runs, not every such curve was filed as active; the % refers to the signal ratio; also: series mostly up to about 77 µM). In outline:
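SBE-bla HEK293T cells plated overnight, then compound exposure for 5 h at 37 C. Beta-lactamase reporter read with LiveBLAzer B/G FRET substrate after 2 h at room temperature, fluorescence at 405 nm excitation, 460/530 nm emission.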

Assay [8] has as its target Thyrotropin-releasing hormone receptor (Homo sapiens) (UniProt P34981). As to the kind of experiment: qHTS assay to identify small molecule antagonists of the thyrotropin-releasing hormone receptor (TRHR) signaling pathway (AID 1346877; active = well fitted inhibition curve with a large enough effect in the repeat runs, not every such curve was filed as active; also: series mostly up to about 51 µM). In outline: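 Antagonism is measured as suppression of the calcium response to 1 nM TRH in TRHR-HEK293 cells that have been dye-loaded for 2 h at 37 °C after overnight plating. Each compound is tested at 15 concentrations in triplicate.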

For assay [9] the target is unchanged. As to the kind of experiment: qHTS assay to identify small molecule agonists of the thyrotropin-releasing hormone receptor (TRHR) signaling pathway (AID 1346891; calls by dose curve; also: series mostly up to about 58 µM). In outline:
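HEK293 cells expressing TRHR plated 18 h at 37 C/5% CO2, calcium dye-loaded 2 h at 37 C, then compound added (agonist mode); kinetic calcium fluorescence read 3 min at 1 s intervals; 15 concentrations in triplicate.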

Assay [10] can be described thus: Human pregnane X receptor (PXR) small molecule agonists, qHTS cell viability counter screen (AID 1346977). Also: nearly all actives have a fitted effect of over 50% in size. In outline: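 PXR-Luc HepG2 cells (2,000/well, 5% charcoal-stripped FBS) preincubated 5 hr, then exposed to compounds 24 hr at 37 C. Viability read in the same wells by CellTiter-Fluor fluorescence, reagent added at 23 hr, 1 hr incubation.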
A short description of assay [11]: Caspase-3/7 induction in HepG2 cells by small molecules, qHTS assay (AID 1346978). Also: nearly all actives have a fitted effect of over 15% in size. The method, boiled down:
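Caspase-3/7 induction was measured by Caspase-Glo 3/7 luminescence (30 min, room temperature) after a 17 hr compound exposure of wild-type HepG2 cells seeded at 2,000 per well and pre-incubated 5 hr.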

Assay [12] is described as follows: Caspase-3/7 induction in CHO-K1 cells by small molecules, qHTS cell viability counter screen (AID 1346979). Also: nearly all actives have a fitted effect of over 35% in size. In outline:
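Wild-type CHO-K1 cells (1,500/well) treated with compound after 5 h plating; after 16 h at 37C, viability read as CellTiter-Fluor fluorescence following 1 h reagent incubation, in the same wells as the caspase read.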

A short description of assay [13]: Caspase-3/7 induction in CHO-K1 cells by small molecules, qHTS assay (AID 1346980). Also: nearly all actives have a fitted effect of over 15% in size. In outline:
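Luminescent Caspase-Glo 3/7 read (30min, room temperature) quantified apoptosis induction. Cells were wild-type CHO-K1, treated with compound for 17hr at 37 C and 5% CO2.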

Assay [14] in a line: Caspase-3/7 induction in HepG2 cells by small molecules, qHTS cell viability counter screen (AID 1346981). Also: series mostly up to about 92 µM; nearly all actives have a fitted effect of over 30% in size. In outline: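 Cell viability is measured as a cytotoxicity counter screen alongside the Caspase-Glo 3/7 readout in identical wells. Wild-type HepG2 cells are treated with test compounds for 16 hr at 37 C before CellTiter-Fluor addition and a 1-hr incubation.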
Assay [15] has as its target Nuclear receptor subfamily 1 group I member 2 (Homo sapiens) (UniProt O75469). Description: Human pregnane X receptor (PXR) small molecule agonists, qHTS assay (AID 1346982). Also: nearly all actives have a fitted effect of over 35% in size. In outline:
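Cells: HepG2 stably carrying PXR-Luc. Medium held 5% charcoal-stripped FBS. Compounds in DMSO added after 5 hr plating, incubated 24 hr, then luminescence quantified with ONE-Glo.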

Assay [16] concerns the target Cytochrome P450 2D6 (Homo sapiens) (UniProt P10635). Description: Cytochrome P450 Family 2 Subfamily D Member 6 (CYP2D6) small molecule antagonists: luciferase reporter qHTS assay (AID 1671196). Also: series mostly up to about 120 µM; nearly all actives have a fitted effect of over 50% in size. The method, boiled down:
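Enzyme and proluciferin substrate were first combined with test chemical for 10 min at room temperature. Adding NADPH regeneration solution started a 1 h reaction, stopped with luciferin detection reagent and read by luminescence 20 min later.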

The target in assay [17] is Cytochrome P450 2C19 (Homo sapiens) (UniProt P33261). As to the kind of experiment: Cytochrome P450 Family 2 Subfamily C Member 19 (CYP2C19) small molecule antagonists: luciferase reporter qHTS assay (AID 1671197). Also: nearly all actives have a fitted effect of over 65% in size. Also: potency is read from the fitted curve at half-maximal effect. As to activity change, negative = inhibition: series mostly up to about 120 µM. In outline:
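Quantitative high-throughput screen of the Tox21 library using CYP2C19 with proluciferin substrate. Reaction: NADPH regeneration, 37C, 1 h, after 10 min compound preincubation at room temperature. Readout: luminescence.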
(In general: Reporter assays use an easily measured gene product as a stand-in for the process of interest.)

Assay [18] concerns the target Nuclear receptor subfamily 1 group I member 2 (Rattus norvegicus) (UniProt Q9R1A7). Description: Rat pregnane X receptor (rPXR) activation by small molecules, qHTS assay (AID 1346983). Also: nearly all actives have a fitted effect of over 20% in size. The note with it: rPXR luciferase reporter cells, One-Glo luminescence, 24 h; stronger effect = higher value. In outline: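 Luminescent readout (One-Glo luciferase, 30 min room temperature) followed 24 hr compound treatment at 37 C of rPXR cells plated 2,000 per well and preincubated 5hr; qHTS format with compounds delivered in DMSO.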

Assay [19] addresses Nuclear receptor subfamily 1 group I member 2 (Homo sapiens) (UniProt O75469). Description: Human pregnane X receptor (PXR) activation by small molecules, qHTS assay (AID 1346985). Also: nearly all actives have a fitted effect of over 40% in size. The method, boiled down:
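DPX-2 cells (HepG2 co-transfected with a PXR response element and a CYP3A4-promoter luciferase construct) were seeded at 2,000 per well, rested 5 hr at 37C, then exposed to DMSO-dissolved compounds for 24 hr. Activation was read as luciferase luminescence.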
% is scaled to controls: 0 for no effect and ±100 for the full control effect.

Chain of Thyrotropin-releasing hormone receptor (Homo sapiens) (P34981 whole entry, looked up): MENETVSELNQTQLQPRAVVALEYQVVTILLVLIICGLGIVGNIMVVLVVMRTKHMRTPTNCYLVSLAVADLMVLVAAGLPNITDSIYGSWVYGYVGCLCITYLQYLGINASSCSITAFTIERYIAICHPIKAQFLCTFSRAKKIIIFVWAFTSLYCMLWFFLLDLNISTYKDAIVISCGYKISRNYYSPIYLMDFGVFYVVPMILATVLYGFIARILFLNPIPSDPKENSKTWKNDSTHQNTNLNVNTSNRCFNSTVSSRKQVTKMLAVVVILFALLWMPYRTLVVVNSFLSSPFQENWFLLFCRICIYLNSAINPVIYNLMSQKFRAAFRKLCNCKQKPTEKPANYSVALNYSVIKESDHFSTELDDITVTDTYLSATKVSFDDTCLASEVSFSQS
Chain of Nuclear receptor subfamily 1 group I member 2 (Homo sapiens) (O75469 whole entry, looked up): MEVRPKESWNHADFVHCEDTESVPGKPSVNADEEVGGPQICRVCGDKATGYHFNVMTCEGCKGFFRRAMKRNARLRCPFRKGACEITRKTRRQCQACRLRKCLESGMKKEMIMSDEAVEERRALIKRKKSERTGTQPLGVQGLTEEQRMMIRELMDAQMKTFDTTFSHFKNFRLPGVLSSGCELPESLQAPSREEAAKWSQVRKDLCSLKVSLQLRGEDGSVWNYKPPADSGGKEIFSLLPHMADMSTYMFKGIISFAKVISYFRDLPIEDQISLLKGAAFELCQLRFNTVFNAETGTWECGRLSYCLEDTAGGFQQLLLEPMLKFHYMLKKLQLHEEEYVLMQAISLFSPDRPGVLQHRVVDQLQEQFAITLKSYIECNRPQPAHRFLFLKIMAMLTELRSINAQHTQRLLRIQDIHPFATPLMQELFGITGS
Chain of Cytochrome P450 2D6 (Homo sapiens) (P10635 whole entry, looked up): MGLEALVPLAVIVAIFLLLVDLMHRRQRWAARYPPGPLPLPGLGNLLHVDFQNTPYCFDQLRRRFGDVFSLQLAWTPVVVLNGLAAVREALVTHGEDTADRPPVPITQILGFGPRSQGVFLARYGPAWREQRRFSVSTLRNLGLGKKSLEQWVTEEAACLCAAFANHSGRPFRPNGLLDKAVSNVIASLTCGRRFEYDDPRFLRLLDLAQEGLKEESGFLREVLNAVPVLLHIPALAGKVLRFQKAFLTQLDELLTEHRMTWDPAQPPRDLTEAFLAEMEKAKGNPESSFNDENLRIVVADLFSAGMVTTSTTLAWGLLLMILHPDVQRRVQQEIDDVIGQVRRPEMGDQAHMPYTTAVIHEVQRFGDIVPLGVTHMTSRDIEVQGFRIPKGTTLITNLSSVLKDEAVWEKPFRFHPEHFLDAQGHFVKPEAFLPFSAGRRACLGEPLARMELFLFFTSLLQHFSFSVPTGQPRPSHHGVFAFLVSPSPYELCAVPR
Chain of Cytochrome P450 2C19 (Homo sapiens) (P33261 whole entry, looked up): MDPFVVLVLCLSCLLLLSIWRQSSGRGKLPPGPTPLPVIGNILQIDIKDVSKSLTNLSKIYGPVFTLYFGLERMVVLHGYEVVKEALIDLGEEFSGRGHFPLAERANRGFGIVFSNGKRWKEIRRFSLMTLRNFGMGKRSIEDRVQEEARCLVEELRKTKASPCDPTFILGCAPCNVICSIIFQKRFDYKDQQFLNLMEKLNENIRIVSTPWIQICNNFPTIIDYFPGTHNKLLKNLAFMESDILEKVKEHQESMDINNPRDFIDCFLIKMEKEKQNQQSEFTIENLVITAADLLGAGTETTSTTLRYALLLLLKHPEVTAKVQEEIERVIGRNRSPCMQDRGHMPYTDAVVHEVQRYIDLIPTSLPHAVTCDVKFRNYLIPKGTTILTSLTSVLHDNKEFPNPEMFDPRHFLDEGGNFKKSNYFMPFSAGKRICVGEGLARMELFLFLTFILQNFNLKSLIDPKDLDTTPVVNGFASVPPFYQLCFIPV
Chain of Nuclear receptor subfamily 1 group I member 2 (Rattus norvegicus) (Q9R1A7 whole entry, looked up): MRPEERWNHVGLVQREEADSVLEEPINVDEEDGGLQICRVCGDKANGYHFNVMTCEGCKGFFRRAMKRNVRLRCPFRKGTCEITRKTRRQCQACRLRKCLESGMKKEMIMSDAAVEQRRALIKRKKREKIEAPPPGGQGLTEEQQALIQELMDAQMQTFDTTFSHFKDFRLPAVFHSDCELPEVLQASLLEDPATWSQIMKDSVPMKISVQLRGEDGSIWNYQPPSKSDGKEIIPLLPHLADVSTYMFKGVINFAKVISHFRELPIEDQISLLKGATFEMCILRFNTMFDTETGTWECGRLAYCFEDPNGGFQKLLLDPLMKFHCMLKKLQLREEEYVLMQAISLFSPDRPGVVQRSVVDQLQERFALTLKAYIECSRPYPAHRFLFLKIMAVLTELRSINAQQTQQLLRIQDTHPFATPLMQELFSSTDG

Consider `CCCCCCCCCCCCCC(=O)O`, for which the Potency entry in assay [1], in assay [2], in [3], in assay [4], in [5] and in [6] was “inactive” each time. Moreover, the Potency result in assay [7], in [8], in assay [10], in [11], in assay [12] and in assay [13] was “inactive” in each case. Further, the Potency entry in [14], in [15], in [16] and in assay [17] was “inactive” each time. Moreover, the compound was classed as inactive in assay [9].
As for `CCn1cc(C(=O)O)c(=O)c2cc3c(cc21)OCO3`, the Potency in [1] was 1.24 µM (active); in assay [17], 51 µM (active). The activation in assay [1] was -1.39% [at 19 µM]. Besides, the Potency result in assay [2], in assay [3], in assay [5], in [6], in [7] and in assay [8] was “inactive” throughout. In addition, the Potency result in assay [10], in assay [11], in [12], in assay [13], in [14] and in [15] was “inactive” each time. Moreover, the Potency result in assay [16] was “inactive”. In assay [4], the activity change, negative = cytotoxicity is -0.681% [at 19 µM]. Moreover, the outcome in assay [9] was inactive. Besides, the activity change, negative = inhibition in assay [17] was -7.51% [at 23.6 µM].
With `COc1c(Cl)ccc(Cl)c1C(=O)O`, the Potency entry in assay [1], in assay [2], in assay [3], in [4], in assay [5] and in assay [6] was “inactive” throughout. Further, the Potency entry in assay [7], in assay [8], in assay [10], in assay [11], in assay [12] and in [13] was “inactive” each time. Further, the Potency result in assay [14], in assay [15], in assay [16] and in assay [17] was “inactive” throughout. Further, the compound was called inactive in assay [9].
In the case of `CC(=O)OC(C)(C)C1CC=C(C)CC1` (stereo unspecified), the Potency result in assay [1], in [2], in assay [3], in assay [4], in assay [5] and in assay [6] was “inactive” each time. For the same compound, the Potency entry in [7], in assay [8], in assay [10], in assay [11], in [12] and in [13] was “inactive” throughout. Also, the Potency result in [14], in assay [15] and in [16] was “inactive” throughout. In addition, the result in assay [9] was inactive. Besides, the Potency in [17] was 35.6 µM (active).
Consider `OCC(CO)(CO)CO`, for which the Potency entry in assay [1], in [2], in [3], in assay [4], in [5] and in [6] was “inactive” each time. For the same compound, the Potency entry in [7], in assay [8], in assay [10], in assay [11], in assay [12] and in assay [13] was “inactive” each time. The Potency result in assay [14], in assay [15], in assay [16] and in [17] was “inactive” each time. Moreover, the call in assay [9] was inactive.
On to `CCOC(=O)c1ccc(O)cc1`, for which the Potency entry in assay [1], in assay [2], in assay [3], in [4], in assay [5] and in [6] was “inactive” each time. The Potency result in [7], in assay [8], in assay [10], in assay [11], in [12] and in assay [13] was “inactive” each time. The Potency result in assay [14] and in assay [15] was “inactive” each time. Also, the result in assay [9] and in assay [19] was inactive. The max activation in [18] is -2.61%.
Take `COc1ccc([C@@H]2CC(=O)c3c(O)cc(O[C@@H]4O[C@H](CO[C@@H]5O[C@@H](C)[C@H](O)[C@@H](O)[C@H]5O)[C@@H](O)[C@H](O)[C@H]4O)cc3O2)cc1OC`: the Potency entry in assay [1], in assay [2], in assay [3], in assay [4], in assay [5] and in assay [6] was “inactive” in each case. In addition, the Potency entry in [7], in assay [8], in [10], in assay [11], in assay [12] and in assay [13] was “inactive” each time. For the same compound, the Potency result in assay [14], in [15], in assay [16] and in [17] was “inactive” in each case. In assay [9], the result was inactive.
